For twelve molecules, growth results are on record in PubChem BioAssay (NCI).

Each structure is given as a SMILES string. Compounds without any hit were thinned out: in the full panel of roughly 83,000, 20% have a hit.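 Growth was measured after 48 h exposure to one concentration of compound in 96-well plates. Values under 10 count as active.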 A number with no mark means an inactive call. Active and inactive are the calls of the source.

Common to all, as to assay: NCI-60 one-dose screen, 48 h (100 = growth as untreated, 0 = no growth, -100 = all killed)
What all share (conditions): 10 µM unless noted

Test [1] relates to DU-145 prostate.
The test system of test [2] is K-562 leukemia.
Test [3] has as its system MALME-3M melanoma.
In test [4] the test system is MDA-MB-231 breast.
Test [5] has as its system RXF 393 renal.
Test [6] deals with SF-268 CNS.
Test [7] relates to SF-295 CNS.
Test [8] deals with SF-539 CNS.
Test [9] relates to UACC-257 melanoma.
For test [10], the system named is M14 melanoma.

On to `O=C(Cc1c(-c2cccc([N+](=O)[O-])c2)n(-c2ncnc3c2c(-c2ccccc2)c(-c2ccccc2)n3Cc2ccccc2)[nH]c1=O)c1ccc(Cl)c(Cl)c1`, for which the growth in test [1] is 51%; in [2], 17.6%; in test [3], -3.97% (active); in test [4] it was 37.4%; in test [5] it was 44.9%; in test [6], 62.3%. The growth in test [7] was 12.2%; in test [8], 60.7%; in test [9] it was 30.9%; in test [10], 32.6%.

`Cn1cc(-c2cc(N)n3nc(-c4c[nH]c5ccc(Cl)cc45)cc3n2)c2cccnc21`: the growth in test [1] is -87.6% (active); in [2], -24.9% (active); in test [3], -92.3% (active); in test [4] it was -82.3% (active); in test [5], -73.4% (active); in test [6], -47.4% (active). For the same molecule, the growth in [7] is -92.6% (active); in [8], -95.6% (active); in test [9], -85.5% (active); in test [10] it was -90.5% (active).

`COc1ccc2oc(=O)c(-c3csc(N/N=C(\C)c4cc(OC)c(OC)c(OC)c4)n3)cc2c1`: the growth in [1] is 101%; in test [2] it was 92.3%; in test [3] it was 85%; in test [4], 86.8%; in test [5], 85.7%; in [6], 99.3%. In addition, the growth in [7] is 92%; in test [8], 103%; in test [9], 106%; in [10] it was 91.9%.

Take `CCOc1ccccc1[C@H]1C(C(=O)c2ccc(Cl)cc2)C2(N[C@@H]1c1ccccc1)C(=O)Nc1ccccc12` (stereo not given in full): the growth was 31% in test [1]; 0.16% (active) in [2]; -15.9% (active) in [3]; 2.23% (active) in test [4]; -66.5% (active) in [5]; 43.9% in test [6]. The growth in test [7] was 9.84% (active); in [8], 28%; in test [9], 55.3%; in test [10], 15.2%.

`CN(C)c1nc(NCCNS(=O)(=O)c2ccc(C(=O)/C=C/c3ccc(C(F)(F)F)cc3)cc2)nc(N2CCOCC2)n1`: the growth in test [1] was 3.39% (active); in [2], -13.6% (active); in test [3] it was 56.5%; in test [4] it was -59.1% (active); in [5] it was -76.6% (active); in test [6], 50.5%. The growth in [7] was 7.03% (active); in test [8], -95.4% (active); in test [9], 37.9%; in test [10], -87.5% (active).

In the case of `C#CCN(C)CCCOc1ccc(N(C)C(=O)c2cc(C(C)C)c(O)cc2O)cc1Cl`, the growth in test [1] is 24.3%; in test [2], 3.57% (active); in test [3], -27.8% (active); in test [4], -15.8% (active); in test [5], 22.3%; in [6], 41.4%. Further, the growth in test [7] is 6.57% (active); in test [8], 17.3%; in test [9], 9.35% (active); in test [10], 0.868% (active).

For the molecule `Cc1ccc(C(=O)Nc2cccc(C(=O)NC(=S)Nc3ccc(S(N)(=O)=O)cc3)c2)cc1`, the growth in test [1] is 77.3%; in test [2], 71.2%; in test [3], 59.8%; in test [4] it was 81.3%; in test [5], 46.4%; in [6] it was 61.4%. The growth in [7] was 60.3%; in test [8] it was 76.4%; in [9], 79.1%; in test [10], 83.7%.

Turning to `CC1=NN(C2=NC(=O)C(CC(=O)Nc3ccccc3C(F)(F)F)S2)C(c2ccc(N(C)C)cc2)C1` (stereo not given), the growth was 63.6% in test [1]; 28.3% in test [2]; 61.8% in [3]; 66% in [4]; 11.6% in test [5]; 47.4% in test [6]. For the same molecule, the growth was 41.3% in [7], 40.2% in test [8], 58.1% in test [9] and 47.7% in test [10].

For the molecule `Fc1cccc(CNc2nc(SCCN3CCOCC3)nc3c2cnn3CC(Cl)c2ccc(Br)cc2)c1` (stereo not given), the growth in test [1] is 49.9%; in test [2] it was -4.59% (active); in [3] it was -19.6% (active); in test [4], 6.57% (active); in [5], 29.5%; in test [6], 35%. Besides, the growth in test [7] is -10.5% (active); in test [8], 10.8%; in [9], 20.1%; in test [10] it was 28%.

Regarding `O=[N+]([O-])c1cccc(-c2nnc3c(/C=C/c4ccc(F)cc4)nc4ccccc4n23)c1`, the growth is 98.7% in test [1]; 87% in [2]; 95.7% in [3]; 94.6% in test [4]; 77.2% in test [5]; 87.5% in test [6]. The growth in test [7] is 80.8%; in [8] it was 66.9%; in test [9], 107%; in [10], 108%.

Consider `COc1cc(C=O)ccc1OC(=O)c1cc(-c2ccc(C)cc2)n(-c2ccc(S(C)(=O)=O)cc2)n1`, for which the growth in test [1] was 108%; in test [2], 86.5%; in [3] it was 102%; in test [4], 97.3%; in test [5], 117%; in test [6] it was 116%. Further, the growth is 103% in [7], 105% in [8], 101% in test [9] and 109% in [10].

With `CN(C)C(=O)c1cc(-c2ccc3ncnc(N4CCc5cc(F)c(Cl)cc54)c3c2)cnc1N`, the growth in test [1] was 23%; in [2], -21.7% (active); in test [3] it was -57.7% (active); in [4] it was -49.2% (active); in test [5] it was -73.7% (active); in [6] it was 24.2%. Besides, the growth in [7] was -73.1% (active); in [8], -73.2% (active); in [9] it was 4.11% (active); in test [10], -36.7% (active).
